Screens from PubChem BioAssay.
14-3-3 Bad PPI = disrupts binding of bovine 14-3-3 zeta to phospho-Bad peptide; TR-FRET 14-3-3zeta/Dy647-pBad peptide displacement, 1 h; P63103; 220,000 tested, 0.71% active; inhibition, % at 21.7 µM;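 active = inhibition above about 70%, limit read from the data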;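 note: 0% = full 14-3-3 plus peptide FRET controls and 100% = background without 14-3-3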
SUMO HTRF inh = blocks human SUMOylation mediated by UBC9; inhibition, % at 35 µM; 290,000 tested, 0.36% active; HTRF SUMOylation assay, SAE1/SAE2 + UBC9, in vitro; AID 2006; P63279; in the data active = inhibition above about 50%, passing the limit was not always enough
NCF1 inh = blocks human p47phox regulatory protein of NADPH oxidases. P14598. p47phox/p22phox peptide binding, fluorescence polarization, 2 h. inhibition, % at 24.7 µM. 220,000 tested, 0.53% active. AID 1274;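 note: 0% = p47phox with labelled peptide and 100% = labelled peptide alone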
Target sequence (P14598 whole entry, looked up): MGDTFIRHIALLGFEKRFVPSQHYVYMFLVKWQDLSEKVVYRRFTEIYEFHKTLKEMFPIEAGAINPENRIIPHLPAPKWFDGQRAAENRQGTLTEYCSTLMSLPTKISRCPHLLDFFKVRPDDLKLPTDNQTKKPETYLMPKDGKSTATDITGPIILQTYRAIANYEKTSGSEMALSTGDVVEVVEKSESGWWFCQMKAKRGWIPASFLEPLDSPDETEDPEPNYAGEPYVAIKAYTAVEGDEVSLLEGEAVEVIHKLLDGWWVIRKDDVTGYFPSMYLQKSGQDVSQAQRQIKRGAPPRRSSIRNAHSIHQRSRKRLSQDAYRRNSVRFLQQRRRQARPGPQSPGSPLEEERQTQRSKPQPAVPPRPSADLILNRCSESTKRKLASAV
eIF4E-4G inh = blocks eIF4E binding to eIF4G; P63073+Q04637; TR-FRET eIF4E-eIF4GI(517-606) binding, 2 h; inhibition, % at 21.7 µM; 220,000 tested, 0.37% active; AID 782;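 note: 0% = full FRET control wells and 100% = background wells lacking eIF4GI fragment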
Active calls of the source: *; ! = not confirmed by another sample; [ ] = dose if it differs, or a comment. Compounds with a hit are over-represented: about 1.3% of the library has one in this group of screens.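 Rule for the calls, unless noted: active = inhibition above about 30% (limit read from the data); inactive = the rest.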

How did COC(=O)CCCC1=CC2=C(c3ccccc3)C(=O)C(C)(OC(=O)C3CCCC3)C(=O)C2=CN1CC1CC1 (configuration not stated) do in these assays?
14-3-3 Bad PPI: -3; SUMO HTRF inh: 19; NCF1 inh: -15; eIF4E-4G inh: 89*

What do the screens show for `COc1ccc(NC(=O)CN2CCN(Cc3ccc4c(c3)OCO4)CC2)cc1OC`?
14-3-3 Bad PPI: 62; SUMO HTRF inh: 9; NCF1 inh: 5; eIF4E-4G inh: -2

What do the screens show for `CCOc1ccc(N2C(=O)CC(N(CCc3ccc(OC)cc3)C(=O)/C=C/C(=O)O)C2=O)cc1` (configuration not stated)?
14-3-3 Bad PPI: -2; SUMO HTRF inh: 12; NCF1 inh: -1; eIF4E-4G inh: 4

How did COc1ccc2cc3c(N)nn(C(=O)c4ccccc4[N+](=O)[O-])c3nc2c1 do in these assays?
14-3-3 Bad PPI: -9; SUMO HTRF inh: 6; NCF1 inh: -18; eIF4E-4G inh: 0

What do the screens show for `COC(=O)Cn1cc(/C=N/NC(=O)COc2cccc3cccnc23)c2ccccc21`?
14-3-3 Bad PPI: 46; SUMO HTRF inh: -9; NCF1 inh: 27; eIF4E-4G inh: 12

Results for CN(C)CCOC(=O)c1ccc2c(c1)S(=O)(=O)c1ccccc1C2=O ?
14-3-3 Bad PPI: 5; SUMO HTRF inh: 20; NCF1 inh: 4; eIF4E-4G inh: 35*

What do the screens show for `CCOc1cc2[nH]c(=S)n(CCC(=O)NCc3ccc(OC)cc3)c(=O)c2cc1OCC`?
14-3-3 Bad PPI: 39; SUMO HTRF inh: 42; NCF1 inh: 35*; eIF4E-4G inh: -21

How did Cc1nc(NC(=O)c2cccc(-c3cc4ccccc4oc3=O)c2)ccc1Br do in these assays?
14-3-3 Bad PPI: 65; SUMO HTRF inh: 39; NCF1 inh: 41*; eIF4E-4G inh: 7

What do the screens show for `Cc1cc(C)cc(OCC(=O)Nc2nc(-c3cccnc3)cs2)c1`?
SUMO HTRF inh: 18

What do the screens show for `Cc1ccc(CNC(=O)c2ccc(N3CCc4ccccc43)c([N+](=O)[O-])c2)cc1`?
14-3-3 Bad PPI: 19; SUMO HTRF inh: 17; NCF1 inh: -8; eIF4E-4G inh: 55*

What do the screens show for `Cc1ccc2nc3c(cc(C(=O)NCc4ccco4)c(=N)n3Cc3ccco3)c(=O)n2c1`?
14-3-3 Bad PPI: -10; SUMO HTRF inh: 74*; NCF1 inh: 16; eIF4E-4G inh: 0

What do the screens show for `CCCCN(C)CCC(=O)Nc1ccc2c(c1)CCC2`?
14-3-3 Bad PPI: -10; SUMO HTRF inh: 1; NCF1 inh: -8; eIF4E-4G inh: -1

Results for COc1ccc(CNc2cc(NCCCO)c([N+](=O)[O-])c3nonc23)cc1 ?
14-3-3 Bad PPI: -7; SUMO HTRF inh: 96*; NCF1 inh: -1; eIF4E-4G inh: -6

Results for CCCCOc1cc(C(=O)NCCN(CC)CC)c2ccccc2n1 ?
14-3-3 Bad PPI: 4; SUMO HTRF inh: -14; NCF1 inh: -2; eIF4E-4G inh: 74*!

How did Cn1c(-c2cccs2)nc2ccccc21 do in these assays?
14-3-3 Bad PPI: 12; SUMO HTRF inh: 18; NCF1 inh: -13; eIF4E-4G inh: 6

Results for COc1ccc(C(C)NC(=O)c2ccncc2)cc1OC (configuration not stated) ?
SUMO HTRF inh: -5

How did CCN(C(=S)Nc1cccnc1)c1ccccc1 do in these assays?
14-3-3 Bad PPI: -7; SUMO HTRF inh: -4; NCF1 inh: -1; eIF4E-4G inh: 3

What do the screens show for `CCCC(C)NCC(=O)Nc1ccccc1-c1ccccc1` (configuration not stated)?
14-3-3 Bad PPI: 72*; SUMO HTRF inh: 6; NCF1 inh: -19; eIF4E-4G inh: -7

Results for O=C(c1ccc(Cl)cc1)N1CCOc2ccccc21 ?
SUMO HTRF inh: -9

Results for Cc1nc2ccccc2nc(=O)c1NNc1ccccc1 ?
14-3-3 Bad PPI: -8; SUMO HTRF inh: -31; NCF1 inh: 74*; eIF4E-4G inh: 5

How did COCC(=O)N(C)c1nnc(-c2ccc([N+](=O)[O-])cc2)s1 do in these assays?
14-3-3 Bad PPI: 1; SUMO HTRF inh: 8; NCF1 inh: 35*; eIF4E-4G inh: 8

How did CC(=O)Nc1ccc(NC(=O)c2c(C)noc2C)cc1 do in these assays?
SUMO HTRF inh: -9

How did Cc1c2cnn(CC(=O)Nc3c(F)c(F)cc(F)c3F)c(=O)c2c(C)n1Cc1ccccc1F do in these assays?
14-3-3 Bad PPI: 17; SUMO HTRF inh: 62*; NCF1 inh: -60; eIF4E-4G inh: 32*

Results for Nc1csnc1C(=O)O ?
14-3-3 Bad PPI: 78*; SUMO HTRF inh: 12; NCF1 inh: -8; eIF4E-4G inh: 10
